“And” between values parts separate entries of the source, which are not always exact repeats. Equal entries are not always repeated. Results filed as inconclusive are left out. The source made the active and inactive calls. Calls come from the whole dose curve. Bridge positions count the residues as written; N and C are the ends. Square brackets hold non-standard residues; d marks the D form. Peptide text beside a SMILES is read from it. * marks the point of attachment. X1 = CCC(C)C(N)C1=NC(C(=O)*)CS1; dOrn = NCCC[C@@H](N)C(=O)O
Assays:
[1] = Primary qHTS for inhibitors of SARS-S pseudo-typed particle cell entry (AID 1479145); conditions: outcome: dose series up to 57.1 µM unless noted; note: nearly all actives have a fitted effect of over 45% in size; for activity change, negative = inhibition: % is set by controls: 0 for no effect and ±100 for the full control effect
[2] = Primary qHTS for Huh7 cytotoxicity: counterscreen for inhibitors of MERS-S pseudotyped particle cell entry (AID 1479147); conditions: outcome: dose series up to 57.1 µM unless noted; for activity change, negative = cytotoxicity: % is set by controls: 0 for no effect and ±100 for the full control effect
[3] = Primary qHTS for inhibitors of MERS-S pseudo-typed particle cell entry (AID 1479149); conditions: outcome: dose series up to 57.1 µM unless noted; note: nearly all actives have a fitted effect of over 60% in size
[4] = Primary qHTS for Vero E6 cytotoxicity: counterscreen for inhibitors of SARS-S pseudo-typed particle cell entry (AID 1479150); conditions: outcome: dose series up to 57.1 µM unless noted; for activity change, negative = cytotoxicity: % is set by controls: 0 for no effect and ±100 for the full control effect
[5] = Cytotoxicity counterscreen for inhibitors of SARS-CoV-2 cell entry (AID 1645845); conditions: outcome: dose series up to 57.1 µM unless noted; note: nearly all actives have a fitted effect of over 50% in size; for activity change, negative = cytotoxicity: % is set by controls: 0 for no effect and ±100 for the full control effect
Procedure, shortened: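 Expi293F/hACE2 cells seeded overnight; cpd pin-transferred in DMSO, 1 h preincubation, + media, 48 h 37 C 5% CO2; ATPLite 1step luminescence; normalized to cells and no cells.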

[6] = Primary qHTS to identify inhibitors of SARS-CoV-2 cell entry (AID 1645846); conditions: SARS-CoV-2 pseudovirus cell entry assay, luminescence; activity change, negative = inhibition: at 57.1 µM (top of the series) unless noted; note: nearly all actives have a fitted effect of over 45% in size
Procedure, shortened: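 Using luciferase-reporting pseudoviruses carrying Wuhan-Hu-1 spike, the screen tracks entry into stably ACE2-expressing cells over 48 hr. Activity is expressed relative to spike particles versus particles lacking any fusion protein.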

CN1CCc2nc(C(=O)N[C@@H]3C[C@@H](C(=O)N(C)C)CC[C@@H]3NC(=O)C(=O)Nc3ccc(Cl)cn3)sc2C1
-19.9%: activity change, negative = inhibition [6]
inactive: Potency [1] | Potency [2] | Potency [3] | Potency [4] | Potency [5]

CC1CC2C3CCC4=CC(=O)C=CC4(C)C3(F)C(O)CC2(C)C1(O)C(=O)COC(=O)c1cccc(S(=O)(=O)O)c1 (stereo unspecified)
inactive: Potency [1] | Potency [2] | Potency [3] | Potency [4] | Potency [5]
4.79%: activity change, negative = inhibition [6]

NCCCC[C@H](NC(=O)[C@@H]1CCCN1C(=O)[C@@H]1CSSC[C@H](N)C(=O)N[C@@H](Cc2ccc(O)cc2)C(=O)N[C@@H](Cc2ccccc2)C(=O)N[C@@H](CCC(N)=O)C(=O)N[C@@H](CC(N)=O)C(=O)N1)C(=O)NCC(N)=O
-25.1%: activity change, negative = inhibition [6]
inactive: Potency [1] | Potency [2] | Potency [3] | Potency [4] | Potency [5]

CC(=O)[O][Al][O]C(C)=O
inactive: activity change, negative = inhibition [1] -39.3% [at 11.4 µM] | outcome [2] inactive [at 11.4 µM] | outcome [3] inactive [at 11.4 µM] | activity change, negative = cytotoxicity [4] -2.68% [at 11.4 µM] | outcome [5] inactive [at 11.3 µM]
-37.2% [at 11.3 µM]: activity change, negative = inhibition [6]

COC(=O)CCC[N+](C)(C)C
inactive: Potency [1] | Potency [2] | Potency [3] | Potency [4] | Potency [5]
-38.5%: activity change, negative = inhibition [6]

CS(=O)(=O)n1cc2c(n1)CN([C@H]1CO[C@H](c3cc(F)ccc3F)[C@@H](N)C1)C2
inactive: Potency [1] | Potency [2] | Potency [3] | Potency [4] | Potency [5]
-25.8%: activity change, negative = inhibition [6]

CO[C@H]1O[C@@H]2O[C@@]3(C)CC[C@H]4[C@H](C)CC[C@@H]([C@@H]1C)[C@@]24OO3
-7.86%: activity change, negative = inhibition [6]
inactive: Potency [1] | Potency [2] | Potency [3] | Potency [4] | Potency [5]

[2H]N[C@@H](Cc1ccccc1)C(=O)N1CCC[C@H]1C(=O)N[C@@H](CCCNC(=N)N)C(=O)N1CCC[C@H]1C(=O)NCC(=O)NCC(=O)NCC(=O)NCC(=O)N[C@@H](CC(N)=O)C(=O)NCC(=O)N[C@@H](CC(=O)O)C(=O)N[C@@H](Cc1ccccc1)C(=O)N[C@@H](CCC(=O)O)C(=O)N[C@@H](CCC(=O)O)C(=O)N[C@H](C(=O)N1CCC[C@H]1C(=O)N[C@@H](CCC(=O)O)C(=O)N[C@@H](CCC(=O)O)C(=O)N[C@@H](Cc1ccc(O)cc1)C(=O)N[C@@H](CC(C)C)C(=O)O)[C@@H](C)CC
-18.8% [at 11.3 µM]: activity change, negative = inhibition [6]
inactive: activity change, negative = inhibition [1] -29.4% [at 11.4 µM] | outcome [2] inactive [at 11.4 µM] | activity change, negative = inhibition [3] -9.94% [at 11.4 µM] | activity change, negative = cytotoxicity [4] -0.847% [at 11.4 µM] | activity change, negative = cytotoxicity [5] 2.97% [at 11.3 µM]

CC[C@H]1[C@@H](O)[C@@H]2[C@H](CC[C@]3(C)[C@@H]([C@H](C)CCC(=O)O)CC[C@@H]23)[C@@]2(C)CC[C@@H](O)C[C@@H]12
-6.18%: activity change, negative = inhibition [6]
inactive: Potency [1] | Potency [2] | Potency [3] | Potency [4] | Potency [5]

C#C[C@]1(O)CC[C@H]2[C@@H]3CCC4=CC(=O)CCC4[C@H]3CC[C@@]21CC (stereo partly specified)
-19.1%: activity change, negative = inhibition [6]
inactive: Potency [1] | Potency [2] | Potency [3] | Potency [4] | Potency [5]

CSCC[C@H](N)C(=O)O
inactive: Potency [1] | Potency [2] | Potency [3] | Potency [4] | Potency [5] | Potency [6]

CC1(C)S[C@@H]2[C@H](NC(=O)C(C(=O)Oc3ccc4c(c3)CCC4)c3ccccc3)C(=O)N2[C@H]1C(=O)O (stereo partly specified)
inactive: Potency [1] | Potency [2] | Potency [3] | Potency [4] | Potency [5] | Potency [6]

O=C(CCc1ccc(O)cc1)c1c(O)cc(O)cc1O[C@@H]1O[C@H](CO)[C@@H](O)[C@H](O)[C@H]1O
inactive: Potency [1] | Potency [2] | Potency [3] | Potency [4] | Potency [5]
0.14% and -17.3%: activity change, negative = inhibition [6]

COCC1=C(C(=O)O)N2C(=O)[C@@H](NC(=O)/C(=N\OC)c3csc(N)n3)[C@H]2SC1
inactive: Potency [1] | Potency [2] | Potency [3] | Potency [4] | Potency [5]
-16.5%: activity change, negative = inhibition [6]

O=P(O)(O)OP(=O)(O)O
-3.78%: activity change, negative = inhibition [6]
inactive: Potency [1] | Potency [2] | Potency [3] | Potency [4] | Potency [5]

CCCCCCCCCCCCCCCCOc1nc2ccc(C)cc2c(=O)o1
inactive: Potency [1] | Potency [2] | Potency [3] | Potency [4] | Potency [5]
-28.4%: activity change, negative = inhibition [6]

CC(C)(C)C(=O)OCC(=O)[C@H]1CC[C@H]2[C@@H]3CCC4=CC(=O)CC[C@]4(C)[C@H]3CC[C@]12C
-13%: activity change, negative = inhibition [6]
inactive: Potency [1] | Potency [2] | Potency [3] | Potency [4] | Potency [5]

CCOc1ccc(Cc2cc([C@@]34OC[C@@](CO)(O3)[C@@H](O)[C@H](O)[C@H]4O)ccc2Cl)cc1
inactive: Potency [1] | Potency [2] | Potency [3] | Potency [4] | Potency [5]
-29.2%: activity change, negative = inhibition [6]

CCCCCCCCCCCCCCCCCCCCCCCCCCCCO
inactive: activity change, negative = inhibition [1] -10.7% [at 0.573 µM] | outcome [2] inactive [at 0.573 µM] | outcome [3] inactive [at 0.573 µM] | activity change, negative = cytotoxicity [4] 3.84% [at 0.573 µM] | outcome [5] inactive [at 0.702 µM] | outcome [6] inactive [at 0.702 µM]

O=P(O)(O)CP(=O)(O)O
inactive: Potency [1] | Potency [2] | Potency [3] | Potency [4] | Potency [5]
-15.6%: activity change, negative = inhibition [6]

CCCCCCCCCCCCCCCC(=O)OCC=C(C)C=CC=C(C)C=CC1=C(C)CCCC1(C)C
inactive: Potency [1] | Potency [2] | Potency [3] | Potency [4] | Potency [5]
-0.93%: activity change, negative = inhibition [6]

O=C(O[C@H]1C[N+]2(CCCOc3ccccc3)CCC1CC2)C(O)(c1cccs1)c1cccs1
-28.6%: activity change, negative = inhibition [6]
inactive: Potency [1] | Potency [2] | Potency [3] | Potency [4] | Potency [5]

CC(=O)O[C@H]1CC[C@@]2(C)C(=CC[C@H]3[C@@H]4CC[C@H](C(C)=O)[C@@]4(C)CC[C@@H]32)C1
inactive: Potency [1] | Potency [2] | Potency [3] | Potency [4] | Potency [5]
-16.3%: activity change, negative = inhibition [6]

CCC(C)C(N)C1=NC(C(=O)N[C@@H](CC(C)C)C(=O)N[C@H](CCC(=O)O)C(=O)N[C@H](C(=O)N[C@H]2CCCCNC(=O)[C@H](CC(N)=O)NC(=O)[C@@H](CC(=O)O)NC(=O)[C@H](Cc3cnc[nH]3)NC(=O)[C@@H](Cc3ccccc3)NC(=O)[C@H]([C@@H](C)CC)NC(=O)[C@@H](CCCN)NC2=O)[C@@H](C)CC)CS1 (stereo partly specified) (X1-L[dE]IK[dOrn]I[dF]H[dD]N; lactam 4-C)
-8.8% [at 27.1 µM]: activity change, negative = inhibition [6]
inactive: Potency [1] | Potency [2] | Potency [3] | Potency [4] | Potency [5]

C=C1CC2C3CCC4=CC(=O)C=C[C@]4(C)[C@@]3(F)[C@@H](O)C[C@]2(C)[C@@]1(O)C(=O)COC(C)=O (stereo partly specified)
inactive: Potency [1] | Potency [2] | Potency [3] | Potency [4] | Potency [5] | Potency [6]

CCCC(=O)O[C@]1(C(=O)COC(=O)CC)[C@@H](C)C[C@H]2[C@@H]3CCC4=CC(=O)C=C[C@]4(C)[C@@]3(F)[C@@H](O)C[C@@]21C
inactive: Potency [1] | Potency [2] | Potency [3] | Potency [4] | Potency [5] | Potency [6]

O=C(Cn1cnnn1)N[C@@H]1C(=O)N2C(C(=O)O)=C(CSc3nncs3)CS[C@H]12
-9.88%: activity change, negative = inhibition [6]
inactive: Potency [1] | Potency [2] | Potency [3] | Potency [4] | Potency [5]

CCCCCCCCCCCCCCCC(=O)OC1C(SC)OC(C(NC(=O)C2CC(CCC)CN2C)C(C)Cl)C(O)C1O (stereo unspecified)
-14%: activity change, negative = inhibition [6]
inactive: Potency [1] | Potency [2] | Potency [3] | Potency [4] | Potency [5]

Cc1ccc(/C=C2\C(=O)C3(C)CCC2C3(C)C)cc1 (stereo unspecified)
inactive: Potency [1] | Potency [2] | Potency [3] | Potency [4] | Potency [5] | Potency [6]

CCC(=O)OCC(=O)[C@]1(OC(=O)CC)[C@H](C)C[C@H]2[C@H]3[C@H]([C@@H](O)C[C@@]21C)[C@@]1(C)C=CC(=O)C=C1C[C@H]3Cl
inactive: Potency [1] | Potency [2] | Potency [3] | Potency [4] | Potency [5]
-6.25%: activity change, negative = inhibition [6]

CN=C(NC)NCc1ccccc1
-12.2%: activity change, negative = inhibition [6]
inactive: Potency [1] | Potency [2] | Potency [3] | Potency [4] | Potency [5]

CC(OC(=O)OC1CCCCC1)OC(=O)C1=C(CSc2nnnn2CCN(C)C)CS[C@@H]2[C@H](NC(=O)Cc3csc(N)n3)C(=O)N12 (stereo partly specified)
inactive: Potency [1] | Potency [2] | Potency [3] | Potency [4] | Potency [5]
-37%: activity change, negative = inhibition [6]

CC1(O)CCC(C(C)(C)O)CC1 (stereo unspecified)
inactive: Potency [1] | Potency [2] | Potency [3] | Potency [4] | Potency [5] | Potency [6]

O=P(O)(O)C(O)(Cc1cnc2ccccn12)P(=O)(O)O
inactive: outcome [1] inactive [at 0.573 µM] | outcome [2] inactive [at 0.573 µM] | activity change, negative = inhibition [3] -0.315% [at 0.573 µM] | outcome [4] inactive [at 0.573 µM] | outcome [5] inactive [at 0.702 µM] | outcome [6] inactive [at 0.702 µM]

CCCCC(CC)COC(=O)c1ccc(Nc2nc(Nc3ccc(C(=O)OCC(CC)CCCC)cc3)nc(Nc3ccc(C(=O)OCC(CC)CCCC)cc3)n2)cc1 (stereo unspecified)
inactive: Potency [1] | Potency [2] | Potency [3] | Potency [4] | Potency [5]
-28%: activity change, negative = inhibition [6]

CO[C@H]1/C=C\O[C@@]2(C)Oc3c(C)c(O)c4c(O)c(c(/C=N/N5CCN(C6CCCC6)CC5)c(O)c4c3C2=O)NC(=O)/C(C)=C\C=C/[C@H](C)[C@H](O)[C@@H](C)[C@@H](O)[C@@H](C)[C@H](OC(C)=O)[C@@H]1C
inactive: Potency [1] | Potency [2] | Potency [3] | Potency [4] | Potency [5] | Potency [6]

Source: PubChem BioAssay (NCATS)
